In PubChem BioAssay:
Results filed as inconclusive are left out. Active and inactive are the calls of the source.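 The calls were made as follows, unless noted: active = normalized viability below 100% at a tested concentration; inactive = the rest.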

How the values were obtained:
[1] = viability loss in pontine glioma line – cell-based, SU-DIPG-XIII, MIPE4.0, CellTiter-Glo, qHTS, dose response (AID 1347061; cut-off not given, nearly all actives have AC50 up to about 37 µM;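 also: cells exposed to compound for 48 hours before readout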); conditions: CellTiter-Glo ATP luminescence
[2] = viability loss in pontine glioma line – cell-based, JHH-DIPG-1, MIPE4.0, CellTiter-Glo, qHTS, dose response (AID 1347062; cut-off not given, nearly all actives have AC50 up to about 27 µM); conditions: JHH-DIPG-1 viability, CellTiter-Glo ATP luminescence
[3] = viability loss in pontine glioma line – cell-based, SU-DIPG-XXV, MIPE5.0, CellTiter-Glo, qHTS, dose response (AID 1347065; cut-off not given, nearly all actives have AC50 up to about 26 µM;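 also: cells exposed to compound for 48 hours before ATP readout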); conditions: CellTiter-Glo ATP luminescence
[4] = growth inhibition of DIPG cells – cell-based, MIPE5.0 library, qHTS (AID 1347068; cut-off not given, nearly all actives have IC50 up to about 30 µM); conditions: SU-DIPG-XXV viability
[5] = viability loss with induced miR-34 in A549 – imaging, A549 dox-inducible miR-34, nuclei and caspase counts, primary screen (AID 1347080;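 active = compounds whose cell count with miR-34 switched on is under 0.7 times the count with it off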); conditions: A549 miR-34 inducible, Hoechst nuclei count, 48 h
[6] = compounds altering HSF1 focus formation in cells – imaging, Selleck Cancer Library (AID 1347162; in the data active = plate-normalised HSF1 focus index below about 0.46); conditions: human cells, HSF1 nuclear foci imaging, at 10 µM; SSMD: measured here: HSF1 foci SSMD mean; cell count: measured here: cell number; plate-normalised HSF1 focus index: stronger effect = lower value
[7] = MELAS cybrid and Rieske KO viability enhancers – cell-based, MELAS cybrids, Rieske KO mouse fibroblasts, CellTiter-Glo, primary screen (AID 1508586;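 active = mean z-score across replicates of 1.96 or higher in either the MELAS or the Rieske mutant cell line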;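 also: z relative to plate mean and SD of compound and empty wells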); conditions: low glucose
[8] = drug combination growth inhibition, ovarian cancer – cell-based, oncology-focused library, rucaparib conditional, profiling panel (AID 1508598); conditions: patient-derived ovarian cancer cells, CellTiter-Glo viability, 144 h, stronger effect = lower value
[9] = growth inhibition of DIPG cells – cell-based, MIPE4.0 library, CellTiter-Glo luminescence, qHTS (AID 1347066; cut-off not given, nearly all actives have AC50 up to about 30 µM;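 also: cells exposed to compound for 48 hours before readout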); conditions: SU-DIPG-VI viability, CellTiter-Glo ATP luminescence
[10] = viability loss in pontine glioma line – cell-based, SU-DIPG-XIII, MIPE5.0, CellTiter-Glo, qHTS, dose response (AID 1347064; cut-off not given, nearly all actives have AC50 up to about 23 µM); conditions: CellTiter-Glo ATP luminescence
[11] = JHH-DIPG-1 glioma cell viability, MIPE5.0 library, CellTiter-Glo luminescence, qHTS (AID 1347067; cut-off not given, nearly all actives have AC50 up to about 26 µM;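 also: cells exposed to compound for 48 hours before readout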); conditions: JHH-DIPG-1 glioma viability, CellTiter-Glo ATP luminescence

Cc1cnc(-c2cnc(NCCNc3ccc(C#N)cn3)nc2-c2ccc(Cl)cc2Cl)[nH]1
0.884: fold change ([5]; measured here: relative caspase fold change +Dox/-Dox)
-0.0886: z-score ([7]; Rieske KO mouse fibroblast survival, CellTiter-Glo 72 h)
2900: cell count ([5]; measured here: total cells with miR-34 induction, stronger effect = lower value)
3740: cell count ([5]; measured here: total cells without miR-34 induction)
7270: cell count [6]
-0.145: SSMD [6]
inactive: outcome [1] | outcome [2] | outcome [3] | outcome [4] | fold change ([5]; stronger effect = lower value, cell number ratio, induced over uninduced) 0.776 | plate-normalised HSF1 focus index [6] 0.999 | z-score ([7]; MELAS cybrid survival, CellTiter-Glo 48 h, stronger effect = higher value) -0.0957 | viability ([8]; at 0.000305 µM, OCI-C5x cells, with rucaparib 10 µM, 100% = cells with rucaparib alone) 111% | viability ([8]; at 0.000305 µM, OCI-C5x cells, without rucaparib) 124% | viability ([8]; at 0.000305 µM, OCI-P5x cells, with rucaparib 20 µM, 100% = cells with rucaparib alone) 101% | viability ([8]; at 0.000305 µM, OCI-P5x cells, without rucaparib) 106% | viability ([8]; at 0.00122 µM, OCI-C5x cells, with rucaparib 10 µM, 100% = cells with rucaparib alone) 108% | viability ([8]; at 0.00122 µM, OCI-C5x cells, without rucaparib) 122% | viability ([8]; at 0.00122 µM, OCI-P5x cells, with rucaparib 20 µM, 100% = cells with rucaparib alone) 101% | viability ([8]; at 0.00122 µM, OCI-P5x cells, without rucaparib) 106% | viability ([8]; at 0.00488 µM, OCI-C5x cells, with rucaparib 10 µM, 100% = cells with rucaparib alone) 118% | viability ([8]; at 0.00488 µM, OCI-C5x cells, without rucaparib) 114% | viability ([8]; at 0.0195 µM, OCI-C5x cells, with rucaparib 10 µM, 100% = cells with rucaparib alone) 126% | viability ([8]; at 0.0195 µM, OCI-C5x cells, without rucaparib) 129% | viability ([8]; at 0.0195 µM, OCI-P5x cells, without rucaparib) 102% | viability ([8]; at 0.0781 µM, OCI-C5x cells, with rucaparib 10 µM, 100% = cells with rucaparib alone) 113% | viability ([8]; at 0.0781 µM, OCI-C5x cells, without rucaparib) 116% | viability ([8]; at 0.0781 µM, OCI-P5x cells, with rucaparib 20 µM, 100% = cells with rucaparib alone) 102% | viability ([8]; at 0.313 µM, OCI-C5x cells, with rucaparib 10 µM, 100% = cells with rucaparib alone) 127% | viability ([8]; at 0.313 µM, OCI-C5x cells, without rucaparib) 127% | viability ([8]; at 1.25 µM, OCI-C5x cells, with rucaparib 10 µM, 100% = cells with rucaparib alone) 121% | viability ([8]; at 1.25 µM, OCI-C5x cells, without rucaparib) 115% | viability ([8]; at 5 µM, OCI-C5x cells, without rucaparib) 133%
active: viability ([8]; at 0.00488 µM, OCI-P5x cells, with rucaparib 20 µM, 100% = cells with rucaparib alone) 98% | viability ([8]; at 0.00488 µM, OCI-P5x cells, without rucaparib) 99% | viability ([8]; at 0.0195 µM, OCI-P5x cells, with rucaparib 20 µM, 100% = cells with rucaparib alone) 88.1% | viability ([8]; at 0.0781 µM, OCI-P5x cells, without rucaparib) 99.7% | viability ([8]; at 0.313 µM, OCI-P5x cells, with rucaparib 20 µM, 100% = cells with rucaparib alone) 93.1% | viability ([8]; at 0.313 µM, OCI-P5x cells, without rucaparib) 99.5% | viability ([8]; at 1.25 µM, OCI-P5x cells, with rucaparib 20 µM, 100% = cells with rucaparib alone) 93.8% | viability ([8]; at 1.25 µM, OCI-P5x cells, without rucaparib) 91.8% | viability ([8]; at 5 µM, OCI-C5x cells, with rucaparib 10 µM, 100% = cells with rucaparib alone) 80.9% | viability ([8]; at 5 µM, OCI-P5x cells, with rucaparib 20 µM, 100% = cells with rucaparib alone) 58.5% | viability ([8]; at 5 µM, OCI-P5x cells, without rucaparib) 78%

O=C(N[C@@H](c1ccccc1)[C@@H]1CCCCN1)c1cccc(C(F)(F)F)c1Cl
active: AC50 [3] 20.9 µM
inactive: outcome [1] | outcome [2] | outcome [9] | outcome [4]

CCCCC(=O)O[C@]1(C(=O)CO)[C@H](C)C[C@H]2[C@@H]3CCC4=CC(=O)C=C[C@]4(C)[C@@]3(F)[C@@H](O)C[C@@]21C
inactive: outcome [1] | outcome [2] | outcome [9]

CC1(C)OC2CC3C4CC(F)C5=CC(=O)C=CC5(C)C4C(O)CC3(C)[C@]2(C(=O)CO)O1 (some centres not stated)
inactive: outcome [1] | outcome [2] | outcome [9]

CCOC(=O)N[C@@H]1CC[C@@H]2[C@@H](C1)C[C@H]1C(=O)O[C@H](C)[C@H]1[C@H]2/C=C/c1ccc(-c2cccc(F)c2)cn1
inactive: outcome [1] | outcome [2] | outcome [10] | outcome [9] | outcome [11] | outcome [4]
